From paper PMC7819943, “Rice protein-binding microarrays: a tool to detect cis-acting elements near promoter regions in rice”
Whole data set: some 68,000 sequences, median “fluorescence intensity (a.u.)” near 9,100, cut for the highest 2% near 16,000. The sample holds the highest values, similar sequences and a random draw of the others, so the mix is not that of the screen.

Molecular target: OsWRKY34 (Oryza sativa, UniProt Q0JBA9 1-250)
Assay: protein-binding microarray (RPBM); PBS, 2% BSA, 51.3 ng/ul salmon testes DNA, 50 uM zinc acetate, 200 nM TF, 25 C, 1 h; high values mean tight binding
Settings: protein: recombinant; tags: N-terminal polyhistidine and DsRed monomer fusion (pET32a); label: CyDye5-dUTP incorporated in the synthesized complementary strand; 3' TTTTT single-stranded linker to array surface; dsDNA, one strand shown
In short: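 Binding signal here means per-feature fluorescence intensity in arbitrary units. The values were read on an Axon 4000B scanner after a custom Agilent array, double-stranded by primer extension with Cy5-dUTP, was incubated with 200 nM protein at 25 °C for 1 h in PBS with 2% BSA, salmon testes DNA and 50 µM zinc acetate, then washed. The proteins were transcription factors with an N-terminal polyhistidine tag and DsRed, expressed in E. coli BL21-CodonPlus and purified on Ni–NTA.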

Chain of OsWRKY34 (Q0JBA9 entry or part of it): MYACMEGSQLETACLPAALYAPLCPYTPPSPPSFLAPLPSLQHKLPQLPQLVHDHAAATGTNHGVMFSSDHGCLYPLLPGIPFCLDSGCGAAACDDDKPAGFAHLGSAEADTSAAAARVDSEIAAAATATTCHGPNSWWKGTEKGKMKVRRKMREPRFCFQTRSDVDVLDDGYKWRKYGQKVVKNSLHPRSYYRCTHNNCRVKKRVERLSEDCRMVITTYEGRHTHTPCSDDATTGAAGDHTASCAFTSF

**Q.** Which binding signal does the source give for “CTTTCCATGGTTTTTGCTCCCGCAGCCCGGGCCACTGCCCCGGAGTCACCTAGTGCAG” here?
**A.** The binding signal was 11600 fluorescence intensity (a.u.).

**Q.** With “TCTCTTTCTCTCGCTTTCTTTTTGCATAGTTTTCTTCATGCGGAGTCACCTAGTGCAG” as the sequence, how does the binding signal read?
**A.** Its binding signal is 8700 fluorescence intensity (a.u.).

**Q.** Which binding signal does the source give for “ATCCTGTATCGTCCAGAATGCTTCTTCCATCCTAATCACCCGGAGTCACCTAGTGCAG” here?
**A.** The binding signal was 9220 fluorescence intensity (a.u.).

**Q.** Which binding signal does the source give for “AATGGTTTGGTTGTTGTTTTTTTTAAAAAAAACTTTCAGGCGGAGTCACCTAGTGCAG” here?
**A.** Its binding signal is 8170 fluorescence intensity (a.u.).

**Q.** For “CCATTTAGATTGGTGCCATTTTAAACTATATCTTTTTCTTCGGAGTCACCTAGTGCAG”, which binding signal is on record?
**A.** Its binding signal is 8220 fluorescence intensity (a.u.).

**Q.** Which binding signal does the source give for “GCCTTTTTAACTTGTGCGACCGGTGTTCCGGGATTTTGGGCGGAGTCACCTAGTGCAG” here?
**A.** Its binding signal is 10900 fluorescence intensity (a.u.).

**Q.** How did the binding signal turn out when “GGCGCCGGGGTGGGGTGGTGCTGGAGCCACCGGAGGAGCGCGGAGTCACCTAGTGCAG” was run?
**A.** Its binding signal is 9730 fluorescence intensity (a.u.).

**Q.** For “TCCCCATCTCCGCCGCAGCCCTCGTCGTCGTCCTCGTCCTCGGAGTCACCTAGTGCAG”, which binding signal is on record?
**A.** Its binding signal is 18900 fluorescence intensity (a.u.).

**Q.** “GCCTGTTTCTCCTTCGGCTGATGATATCTGTGCTGTTTTTCGGAGTCACCTAGTGCAG” was tested. Which binding signal did it give?
**A.** Its binding signal is 8550 fluorescence intensity (a.u.).

**Q.** With “ACATCTTATTTCCCTGGGTGGGGAGATTCTAGTTAAAATTCGGAGTCACCTAGTGCAG” as the sequence, how does the binding signal read?
**A.** The binding signal was 19000 fluorescence intensity (a.u.).

**Q.** How did the binding signal turn out when “TTGAACCCTGCTCTCAGCTGAGCACCATGCAATAACTGTCCGGAGTCACCTAGTGCAG” was run?
**A.** Its binding signal is 8270 fluorescence intensity (a.u.).

**Q.** “GTGTGTTGTTGTTCTTGTTTTGGTTCTTTTCTAGTAGTATCGGAGTCACCTAGTGCAG” was tested. Which binding signal did it give?
**A.** The binding signal was 8750 fluorescence intensity (a.u.).

**Q.** For “AGAATGTTATACGGCGCTCGATCTATTATTCCGCACTCTACGGAGTCACCTAGTGCAG”, which binding signal is on record?
**A.** Its binding signal is 8130 fluorescence intensity (a.u.).

**Q.** With “TGGGAGCTTTGCTTGGGGTGTGTGTGTGTTTGGGTGGTGCCGGAGTCACCTAGTGCAG” as the sequence, how does the binding signal read?
**A.** Its binding signal is 10900 fluorescence intensity (a.u.).

**Q.** For “TAGCTCATTCATGCCTCCATCGGTTGACTTTTTTTTTCTACGGAGTCACCTAGTGCAG”, which binding signal is on record?
**A.** The binding signal was 20500 fluorescence intensity (a.u.).

**Q.** With “CTATAGGTGGATTTTTAGGGACTCACCCGTAAAAACAGGTCGGAGTCACCTAGTGCAG” as the sequence, how does the binding signal read?
**A.** The binding signal was 26800 fluorescence intensity (a.u.).

**Q.** For “TTGACAATGGTTGGGGTGGTGGTGGTGTTCGCGGTGATGACGGAGTCACCTAGTGCAG”, which binding signal is on record?
**A.** The binding signal was 31700 fluorescence intensity (a.u.).

**Q.** For “GTTAACTTTTTAGCACATGTTTGACCGTTCGTCTTATTCACGGAGTCACCTAGTGCAG”, which binding signal is on record?
**A.** Its binding signal is 12600 fluorescence intensity (a.u.).

**Q.** For “GTGAAGTGTGGTTTAAAAATGGTTGCCTGGTCACTTTATCCGGAGTCACCTAGTGCAG”, which binding signal is on record?
**A.** Its binding signal is 9020 fluorescence intensity (a.u.).

**Q.** With “CGCTCCGCGATTCGTGTTGGTTCTTTTTTTTGTTTCTTGGCGGAGTCACCTAGTGCAG” as the sequence, how does the binding signal read?
**A.** Its binding signal is 8470 fluorescence intensity (a.u.).

**Q.** With “TTGTTGTTTTTCGGTACTGTTGATTGAATTAGTGTTATGTCGGAGTCACCTAGTGCAG” as the sequence, how does the binding signal read?
**A.** The binding signal was 8120 fluorescence intensity (a.u.).

**Q.** For “GCTCTCTTTCCGCTTCTACCCTCGTCACGTCCACGAAATCCGGAGTCACCTAGTGCAG”, which binding signal is on record?
**A.** Its binding signal is 14900 fluorescence intensity (a.u.).

**Q.** Which binding signal does the source give for “ACCCGCTTCTCGTCTCCTCGTCTCCTCGTTCGTCTCTCGCCGGAGTCACCTAGTGCAG” here?
**A.** The binding signal was 18000 fluorescence intensity (a.u.).

**Q.** How did the binding signal turn out when “GGCAGATGTGGACGGAGGGAGGGAGGGAGGGAGAGGGGCACGGAGTCACCTAGTGCAG” was run?
**A.** Its binding signal is 17100 fluorescence intensity (a.u.).

**Q.** How did the binding signal turn out when “TGCTGCTGGTTACTTGTATTAATACATTATAGAAAATGAGCGGAGTCACCTAGTGCAG” was run?
**A.** Its binding signal is 8070 fluorescence intensity (a.u.).

**Q.** For “CCTGTTGCTGCTCTGTGCCTCTGCTCTGCTCCTTGACTTCCGGAGTCACCTAGTGCAG”, which binding signal is on record?
**A.** The binding signal was 11300 fluorescence intensity (a.u.).

**Q.** For “AATCTGTGGGCAGGGGCGGCGACGTCGGCGGGCGAGGGCTCGGAGTCACCTAGTGCAG”, which binding signal is on record?
**A.** Its binding signal is 8660 fluorescence intensity (a.u.).

**Q.** With “CATGTCACTATACTATTATATCCTATTATATCCTATAATACGGAGTCACCTAGTGCAG” as the sequence, how does the binding signal read?
**A.** The binding signal was 8100 fluorescence intensity (a.u.).

**Q.** “GTTAACTTTTGGTAGTTGCAGGGGTTCTATAGGTGGGCAGCGGAGTCACCTAGTGCAG” was tested. Which binding signal did it give?
**A.** The binding signal was 8640 fluorescence intensity (a.u.).

**Q.** With “GGTCATACTCTCTTCGTCCCATTTAATGTACAATCATGCTCGGAGTCACCTAGTGCAG” as the sequence, how does the binding signal read?
**A.** Its binding signal is 8860 fluorescence intensity (a.u.).

**Q.** For “GGGGTGGGGTTGGCGGCGACGCGGGCGAGGCCGAGGAGGACGGAGTCACCTAGTGCAG”, which binding signal is on record?
**A.** Its binding signal is 13400 fluorescence intensity (a.u.).

**Q.** For “CGCCGCCGCTCGCCGACGTCGCCGCCATCGCCATTACAGCCGGAGTCACCTAGTGCAG”, which binding signal is on record?
**A.** Its binding signal is 8980 fluorescence intensity (a.u.).

**Q.** How did the binding signal turn out when “TTCGTTTGACTTTTGCCGTTTCAAATTTGAATTCTCGAAACGGAGTCACCTAGTGCAG” was run?
**A.** The binding signal was 9080 fluorescence intensity (a.u.).

**Q.** For “GGACATTTGGAACTGATTACTCCTACTACTCTAGTGAAAACGGAGTCACCTAGTGCAG”, which binding signal is on record?
**A.** Its binding signal is 8400 fluorescence intensity (a.u.).

**Q.** Which binding signal does the source give for “TTGGATTGCAGTGGGGCGGACGGCGGTGGGCGGGGCTTCTCGGAGTCACCTAGTGCAG” here?
**A.** Its binding signal is 27600 fluorescence intensity (a.u.).

**Q.** How did the binding signal turn out when “ATCGCCATATAGGCGCCACGTGGAACGAAGACTCGGTCAACGGAGTCACCTAGTGCAG” was run?
**A.** The binding signal was 9350 fluorescence intensity (a.u.).

**Q.** “ACTTAGGAGAGATTGCCTGAGTGCCATCTTTTTTGTATCTCGGAGTCACCTAGTGCAG” was tested. Which binding signal did it give?
**A.** The binding signal was 8960 fluorescence intensity (a.u.).

**Q.** For “TGTCAACCCGCGCCTCCGATTTCTCCAGCTTTTCTTTCCCCGGAGTCACCTAGTGCAG”, which binding signal is on record?
**A.** Its binding signal is 12800 fluorescence intensity (a.u.).

**Q.** Which binding signal does the source give for “GGTCAAATACGTACTAAAAAGTCAACGGTGTCAAACATTTCGGAGTCACCTAGTGCAG” here?
**A.** Its binding signal is 12900 fluorescence intensity (a.u.).

**Q.** How did the binding signal turn out when “GTTGCATTTGCCGCTGCGACACGGACCCCGCCTTAATAACCGGAGTCACCTAGTGCAG” was run?
**A.** The binding signal was 9020 fluorescence intensity (a.u.).

**Q.** “TCATATGGGTTGGTGTATGTGTATTGTGAGTCTGTGTTTGCGGAGTCACCTAGTGCAG” was tested. Which binding signal did it give?
**A.** Its binding signal is 8300 fluorescence intensity (a.u.).

**Q.** How did the binding signal turn out when “CTTTTATTTAACGGATGTTTCACCATGGTCTTTACTGTAGCGGAGTCACCTAGTGCAG” was run?
**A.** The binding signal was 9320 fluorescence intensity (a.u.).
